Test results: PubChem BioAssay (NCI)
Compounds without any hit were thinned out: in the full panel of roughly 83,000, 20% have a hit.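 Treatment: one concentration, 48 hours, 96-well format. Scoring: percent growth, with anything below 10 considered active.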 Calls of active or inactive are those of the source.

Assays:
Experiment in all cases: NCI-60 one-dose screen, 48 h (100 = growth as untreated, 0 = no growth, -100 = all killed)
Details in all cases: 10 µM unless noted
SK-MEL-2 melanoma = tested on: SK-MEL-2 melanoma
EKVX NSCLC = tested on: EKVX NSCLC
SN12C renal = tested on: SN12C renal
UO-31 renal = tested on: UO-31 renal
TK-10 renal = tested on: TK-10 renal
ACHN renal = tested on: ACHN renal
CAKI-1 renal = tested on: CAKI-1 renal
CCRF-CEM leukemia = tested on: CCRF-CEM leukemia
MOLT-4 leukemia = tested on: MOLT-4 leukemia
SR leukemia = tested on: SR leukemia
RPMI-8226 leukemia = tested on: RPMI-8226 leukemia
OVCAR-8 ovarian = tested on: OVCAR-8 ovarian
OVCAR-5 ovarian = tested on: OVCAR-5 ovarian
OVCAR-4 ovarian = tested on: OVCAR-4 ovarian
IGROV1 ovarian = tested on: IGROV1 ovarian
OVCAR-3 ovarian = tested on: OVCAR-3 ovarian
HS 578T breast = tested on: HS 578T breast
NCI/ADR-RES ovarian = tested on: NCI/ADR-RES ovarian
SK-OV-3 ovarian = tested on: SK-OV-3 ovarian

Measured: growth

O=C(Nc1cccc(Cl)c1)c1cc(Cl)ccc1O
inactive: TK-10 renal 13.4% | CCRF-CEM leukemia 12.9% | SR leukemia 12.3% | OVCAR-5 ovarian 12.3% | OVCAR-4 ovarian 27.4% | IGROV1 ovarian 17.5% | OVCAR-3 ovarian 13.5%
active: SK-MEL-2 melanoma -17.7% | EKVX NSCLC 7.96% | SN12C renal -0.418% | UO-31 renal 7.54% | ACHN renal -0.748% | CAKI-1 renal -7.81% | MOLT-4 leukemia 4.18% | RPMI-8226 leukemia -20.9% | OVCAR-8 ovarian 9.51% | HS 578T breast -7.76% | NCI/ADR-RES ovarian 2.78%

CC(=O)OCC(=O)C1(O)C(C)CC2C3C=C(C)C4=Cc5c(cnn5-c5ccccc5)CC4(C)C3C(O)CC21C (stereo unspecified)
active: UO-31 renal -11.6% | MOLT-4 leukemia 9.2% | SR leukemia 2.76% | RPMI-8226 leukemia -18.3%
inactive: SK-MEL-2 melanoma 25.1% | EKVX NSCLC 27% | SN12C renal 33.5% | TK-10 renal 38.7% | ACHN renal 22.8% | CAKI-1 renal 21.3% | CCRF-CEM leukemia 10.6% | OVCAR-8 ovarian 44.9% | OVCAR-5 ovarian 25.3% | OVCAR-4 ovarian 43.2% | SK-OV-3 ovarian 43.1% | OVCAR-3 ovarian 11.5% | NCI/ADR-RES ovarian 35%

CCCCCCCCCCCC(=O)C(CCCCCCCCCC)C(=O)Nc1ccccc1 (stereo unspecified)
inactive: SK-MEL-2 melanoma 98.8% | EKVX NSCLC 108% | SN12C renal 98.1% | UO-31 renal 86.1% | TK-10 renal 95.1% | ACHN renal 100% | CAKI-1 renal 97% | CCRF-CEM leukemia 103% | MOLT-4 leukemia 89.3% | SR leukemia 99.7% | RPMI-8226 leukemia 99.2% | OVCAR-8 ovarian 103% | OVCAR-5 ovarian 101% | OVCAR-4 ovarian 102% | SK-OV-3 ovarian 108% | IGROV1 ovarian 89.2% | OVCAR-3 ovarian 112% | HS 578T breast 96.8% | NCI/ADR-RES ovarian 102%

C[C@H]1[C@H](C)CC[C@]2(CO)CC[C@]3(C)C(=CC[C@@H]4[C@@]5(C)CCCNC(C)(C)[C@@H]5CC[C@]43C)[C@H]12
inactive: SK-MEL-2 melanoma 13.1% | EKVX NSCLC 19.4% | UO-31 renal 12.5% | TK-10 renal 23% | CAKI-1 renal 16.4% | OVCAR-5 ovarian 28.4% | OVCAR-4 ovarian 18.5% | SK-OV-3 ovarian 69.6% | HS 578T breast 10.5% | NCI/ADR-RES ovarian 17.6%
active: SN12C renal -1.54% | ACHN renal -66.3% | CCRF-CEM leukemia -34.7% | MOLT-4 leukemia -45.6% | SR leukemia -49.9% | RPMI-8226 leukemia -39.7% | OVCAR-8 ovarian 9.93% | IGROV1 ovarian -57.9% | OVCAR-3 ovarian 6.84%

CC(=O)c1c(-c2ccc(OC(F)(F)F)cc2)nc2ccccn12
inactive: SK-MEL-2 melanoma 81.5% | EKVX NSCLC 96% | SN12C renal 103% | UO-31 renal 81.6% | ACHN renal 95.7% | CAKI-1 renal 92.4% | CCRF-CEM leukemia 109% | MOLT-4 leukemia 118% | SR leukemia 116% | RPMI-8226 leukemia 101% | OVCAR-5 ovarian 83.1% | OVCAR-4 ovarian 100% | SK-OV-3 ovarian 97.6% | IGROV1 ovarian 88.8% | OVCAR-3 ovarian 101% | HS 578T breast 102% | NCI/ADR-RES ovarian 95.9%
active: TK-10 renal 6.58%

CC(C)C1C2=C(NCCN1C(=O)Cc1ccccc1)C(C)(C)N(Cc1ccccc1)C2=O (stereo unspecified)
inactive: SK-MEL-2 melanoma 94.3% | EKVX NSCLC 94.5% | SN12C renal 98.5% | UO-31 renal 87.3% | TK-10 renal 97.3% | ACHN renal 101% | CAKI-1 renal 84.2% | CCRF-CEM leukemia 111% | MOLT-4 leukemia 96.8% | SR leukemia 106% | RPMI-8226 leukemia 102% | OVCAR-8 ovarian 100% | OVCAR-5 ovarian 102% | OVCAR-4 ovarian 104% | SK-OV-3 ovarian 93.5% | IGROV1 ovarian 98.8% | OVCAR-3 ovarian 102% | HS 578T breast 103% | NCI/ADR-RES ovarian 99%

Nc1nnc(C(=O)c2cnc3n(c2=O)CCCCC3)s1
inactive: SK-MEL-2 melanoma 112% | EKVX NSCLC 98.8% | SN12C renal 95.1% | UO-31 renal 86.3% | TK-10 renal 102% | ACHN renal 101% | CAKI-1 renal 92.3% | CCRF-CEM leukemia 128% | MOLT-4 leukemia 97.1% | SR leukemia 107% | OVCAR-8 ovarian 105% | OVCAR-5 ovarian 104% | OVCAR-4 ovarian 111% | SK-OV-3 ovarian 101% | IGROV1 ovarian 110% | OVCAR-3 ovarian 102% | HS 578T breast 99.7% | NCI/ADR-RES ovarian 94.7%

CCOC(=O)Oc1c(OC)cc(C(=O)O[C@@H]2C[C@@H]3CN4CCc5c([nH]c6cc(OC)ccc56)[C@H]4C[C@@H]3[C@H](C(=O)OC)[C@H]2OC)cc1OC
active: CCRF-CEM leukemia -10.8% | MOLT-4 leukemia 7.97% | SR leukemia -2.39% | RPMI-8226 leukemia -5.39%
inactive: SK-MEL-2 melanoma 105% | EKVX NSCLC 64.6% | SN12C renal 60% | UO-31 renal 80.2% | TK-10 renal 99.7% | ACHN renal 66.5% | CAKI-1 renal 65.5% | OVCAR-8 ovarian 75.9% | OVCAR-5 ovarian 90.5% | OVCAR-4 ovarian 94.7% | SK-OV-3 ovarian 91.9% | IGROV1 ovarian 82.3% | OVCAR-3 ovarian 38.5% | HS 578T breast 72.1% | NCI/ADR-RES ovarian 56.5%

O=C(Nc1nc(-c2ccccc2Cl)cs1)c1cc(-c2ccccc2)nc2ccc(Cl)cc12
inactive: SK-MEL-2 melanoma 69.9% | EKVX NSCLC 92.2% | SN12C renal 37.9% | UO-31 renal 52.3% | TK-10 renal 88% | ACHN renal 84.9% | CAKI-1 renal 81.5% | CCRF-CEM leukemia 18.8% | MOLT-4 leukemia 25.8% | SR leukemia 21.9% | RPMI-8226 leukemia 21.4% | OVCAR-8 ovarian 19.2% | OVCAR-4 ovarian 76% | SK-OV-3 ovarian 95.5% | IGROV1 ovarian 59.7% | OVCAR-3 ovarian 28.1% | HS 578T breast 76.4% | NCI/ADR-RES ovarian 16.5%

NNC(=O)/C(=C\c1ccc([N+](=O)[O-])cc1)CC(=O)c1ccc(Cl)c(Cl)c1
inactive: SK-MEL-2 melanoma 95.7% | EKVX NSCLC 69.5% | SN12C renal 88% | UO-31 renal 58.6% | TK-10 renal 97.5% | ACHN renal 91.1% | CAKI-1 renal 66.8% | CCRF-CEM leukemia 80.9% | MOLT-4 leukemia 61.4% | SR leukemia 86.7% | RPMI-8226 leukemia 91.7% | OVCAR-8 ovarian 90.9% | OVCAR-5 ovarian 87.8% | OVCAR-4 ovarian 80% | SK-OV-3 ovarian 99.9% | IGROV1 ovarian 70% | OVCAR-3 ovarian 97.2% | HS 578T breast 88.4% | NCI/ADR-RES ovarian 84.9%

COc1ccc(C2=C(c3ccccc3)c3ccc(OC(C)=O)cc3OC2(C)C)cc1
active: MOLT-4 leukemia 4.69%
inactive: SK-MEL-2 melanoma 94.9% | EKVX NSCLC 82.3% | SN12C renal 93% | UO-31 renal 90.6% | TK-10 renal 116% | ACHN renal 76.3% | CAKI-1 renal 67.8% | CCRF-CEM leukemia 50.3% | SR leukemia 41.2% | RPMI-8226 leukemia 32% | OVCAR-8 ovarian 125% | OVCAR-5 ovarian 85.3% | OVCAR-4 ovarian 88.2% | SK-OV-3 ovarian 116% | IGROV1 ovarian 96.7% | OVCAR-3 ovarian 85.1% | HS 578T breast 104% | NCI/ADR-RES ovarian 77.2%

C=C(C)[C@@H]1CC[C@]2(C=O)CC[C@]3(C)[C@H](CC[C@@H]4[C@@]5(C)CCCNC(C)(C)[C@@H]5CC[C@]43C)[C@@H]12
inactive: SK-MEL-2 melanoma 89.5% | EKVX NSCLC 96.6% | SN12C renal 74.1% | UO-31 renal 69% | TK-10 renal 88.2% | ACHN renal 88.1% | CAKI-1 renal 89.4% | CCRF-CEM leukemia 59.7% | MOLT-4 leukemia 49.1% | RPMI-8226 leukemia 12.3% | OVCAR-8 ovarian 90.9% | OVCAR-5 ovarian 93.3% | OVCAR-4 ovarian 82.3% | SK-OV-3 ovarian 106% | IGROV1 ovarian 50.8% | OVCAR-3 ovarian 77.5% | HS 578T breast 89.1% | NCI/ADR-RES ovarian 85.3%
active: SR leukemia -31.4%

CCNC(=S)NNC(=O)c1cc2ccc1CCc1ccc(cc1)CC2
inactive: SK-MEL-2 melanoma 102% | EKVX NSCLC 94.4% | SN12C renal 95.3% | UO-31 renal 83.7% | TK-10 renal 103% | ACHN renal 107% | CAKI-1 renal 94.9% | CCRF-CEM leukemia 107% | MOLT-4 leukemia 102% | SR leukemia 101% | OVCAR-8 ovarian 102% | OVCAR-5 ovarian 96.2% | OVCAR-4 ovarian 106% | SK-OV-3 ovarian 123% | IGROV1 ovarian 103% | OVCAR-3 ovarian 98.6% | HS 578T breast 102%

O=S(=O)(NCCCNc1nccc(-c2c(-c3cccc(O)c3)nc3occn23)n1)c1ccc(Br)cc1
inactive: SK-MEL-2 melanoma 54.3% | EKVX NSCLC 105% | SN12C renal 80.3% | UO-31 renal 90.8% | TK-10 renal 135% | ACHN renal 84.9% | CAKI-1 renal 75.6% | CCRF-CEM leukemia 87.9% | MOLT-4 leukemia 72.9% | SR leukemia 89.8% | RPMI-8226 leukemia 86.4% | OVCAR-8 ovarian 86% | OVCAR-5 ovarian 137% | OVCAR-4 ovarian 118% | SK-OV-3 ovarian 94% | IGROV1 ovarian 79.2% | OVCAR-3 ovarian 102% | HS 578T breast 91.6% | NCI/ADR-RES ovarian 107%

CCn1ccnc1C(=O)/C=C/c1ccc(CC(=O)Nc2ccc(F)cc2)cc1
active: CCRF-CEM leukemia 7.58% | RPMI-8226 leukemia 2.37% | OVCAR-8 ovarian -2.13% | OVCAR-3 ovarian -4.68% | NCI/ADR-RES ovarian 4.48%
inactive: SK-MEL-2 melanoma 97.8% | EKVX NSCLC 55.2% | SN12C renal 26.2% | UO-31 renal 39.8% | TK-10 renal 66.3% | ACHN renal 63.6% | CAKI-1 renal 34.1% | MOLT-4 leukemia 24.2% | SR leukemia 14.8% | OVCAR-5 ovarian 44.5% | OVCAR-4 ovarian 35.4% | SK-OV-3 ovarian 86.6% | IGROV1 ovarian 32.3% | HS 578T breast 52.5%

O=C(Nc1nc(-c2ccc(Br)cc2)cs1)c1cc(-c2ccc(Br)cc2)nc2ccc(Cl)cc12
inactive: SK-MEL-2 melanoma 93.9% | EKVX NSCLC 77.8% | SN12C renal 85.1% | UO-31 renal 64.2% | TK-10 renal 115% | ACHN renal 85% | CAKI-1 renal 79.3% | CCRF-CEM leukemia 77.8% | MOLT-4 leukemia 80.6% | SR leukemia 70.4% | RPMI-8226 leukemia 85% | OVCAR-8 ovarian 88.1% | OVCAR-5 ovarian 104% | OVCAR-4 ovarian 82.5% | SK-OV-3 ovarian 78.2% | IGROV1 ovarian 60.5% | OVCAR-3 ovarian 86.9% | HS 578T breast 95.2% | NCI/ADR-RES ovarian 89.7%
